# According to paper PMC7862700, “An all-to-all approach to the identification of sequence-specific readers for epigenetic DNA modifications on cytosine”:
# Legend:
# Experiment in all cases: DAPPL (digital affinity profiling via proximity ligation, sequencing); 10 mM Tris-HCl pH 7.5, 50 mM NaCl, 1 mM DTT, 4% glycerol, room temperature, 30 min; GST-TFs on glutathione beads, 16-mer random dsDNA library, 0.1% formaldehyde crosslink after washing; high values mean tight binding
# GABPA = biological target: T1, GABPA (Homo sapiens, UniProt Q06546 1-454); conditions: protein: recombinant; tags: N-terminal GST; dsDNA, one strand shown
# T1 sequence: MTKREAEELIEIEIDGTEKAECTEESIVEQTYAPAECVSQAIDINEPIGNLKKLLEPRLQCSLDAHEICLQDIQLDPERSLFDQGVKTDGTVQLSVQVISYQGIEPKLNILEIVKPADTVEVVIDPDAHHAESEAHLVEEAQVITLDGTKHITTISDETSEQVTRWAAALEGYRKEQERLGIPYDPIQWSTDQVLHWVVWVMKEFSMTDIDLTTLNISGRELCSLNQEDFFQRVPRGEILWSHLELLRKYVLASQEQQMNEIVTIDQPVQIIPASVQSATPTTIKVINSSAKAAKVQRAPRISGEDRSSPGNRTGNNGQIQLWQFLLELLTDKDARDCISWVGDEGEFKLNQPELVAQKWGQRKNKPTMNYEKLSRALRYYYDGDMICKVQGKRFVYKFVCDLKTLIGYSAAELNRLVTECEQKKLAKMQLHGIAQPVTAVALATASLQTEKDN
# In short: (§1)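 In yeast, human transcription factors were expressed with a GST fusion, then pulled down on glutathione beads and given DNA barcodes. Pooled with a tag-only sample, they were exposed to 200 nmole of a 16-mer random double-stranded DNA library (Tris/NaCl/DTT/glycerol buffer, room temperature, 30 min), washed, crosslinked with 0.1% formaldehyde, proximity-ligated using BsaI/T4 ligase for 1 h at 37 °C, PCR-amplified and read on an Illumina NextSeq500. Each hexamer's frequency of reads for a factor, divided by the matching frequency for the tag-only sample, gives the binding signal.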
# ERG = biological target: T2, ERG (Homo sapiens, UniProt P11308 1-479); conditions: protein: recombinant; tags: N-terminal GST; dsDNA, one strand shown
# T2 sequence: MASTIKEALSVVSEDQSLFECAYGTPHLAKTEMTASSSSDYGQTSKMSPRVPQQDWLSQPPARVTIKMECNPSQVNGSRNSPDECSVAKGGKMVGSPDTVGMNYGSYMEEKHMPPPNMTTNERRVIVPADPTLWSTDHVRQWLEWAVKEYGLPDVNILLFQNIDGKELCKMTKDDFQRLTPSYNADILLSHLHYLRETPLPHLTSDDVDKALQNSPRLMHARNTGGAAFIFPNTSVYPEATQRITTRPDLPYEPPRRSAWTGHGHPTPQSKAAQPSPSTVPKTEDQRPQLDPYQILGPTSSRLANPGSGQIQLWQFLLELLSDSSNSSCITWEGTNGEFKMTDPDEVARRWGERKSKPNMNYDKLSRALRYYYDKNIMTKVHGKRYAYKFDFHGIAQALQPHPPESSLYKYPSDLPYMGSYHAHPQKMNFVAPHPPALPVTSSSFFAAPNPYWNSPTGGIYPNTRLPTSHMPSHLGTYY
# In short: as §1
# ELK3 = biological target: T3, ELK3 (Homo sapiens, UniProt P41970 1-407); conditions: protein: recombinant; tags: N-terminal GST; dsDNA, one strand shown
# T3 sequence: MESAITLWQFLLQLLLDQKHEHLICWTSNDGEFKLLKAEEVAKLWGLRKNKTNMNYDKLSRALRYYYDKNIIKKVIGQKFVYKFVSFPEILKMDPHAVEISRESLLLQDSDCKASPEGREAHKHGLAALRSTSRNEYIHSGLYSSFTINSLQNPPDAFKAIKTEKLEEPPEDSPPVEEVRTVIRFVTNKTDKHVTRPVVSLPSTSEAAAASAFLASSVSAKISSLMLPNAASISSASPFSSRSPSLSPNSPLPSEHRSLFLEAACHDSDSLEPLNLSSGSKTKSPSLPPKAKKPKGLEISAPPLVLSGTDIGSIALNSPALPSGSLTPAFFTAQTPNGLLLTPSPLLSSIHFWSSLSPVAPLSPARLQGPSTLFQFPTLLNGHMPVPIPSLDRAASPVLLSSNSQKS
# In short: as §1
# HSF1 = HSF1 (Homo sapiens, UniProt Q00613 1-529); conditions: protein: recombinant; tags: N-terminal GST; chain copies: 3; dsDNA, one strand shown
# In short: as §1
# ELK4 = biological target: T4, ELK4 (Homo sapiens, UniProt P28324-2 1-405); conditions: protein: recombinant; tags: N-terminal GST; dsDNA, one strand shown
# T4 sequence: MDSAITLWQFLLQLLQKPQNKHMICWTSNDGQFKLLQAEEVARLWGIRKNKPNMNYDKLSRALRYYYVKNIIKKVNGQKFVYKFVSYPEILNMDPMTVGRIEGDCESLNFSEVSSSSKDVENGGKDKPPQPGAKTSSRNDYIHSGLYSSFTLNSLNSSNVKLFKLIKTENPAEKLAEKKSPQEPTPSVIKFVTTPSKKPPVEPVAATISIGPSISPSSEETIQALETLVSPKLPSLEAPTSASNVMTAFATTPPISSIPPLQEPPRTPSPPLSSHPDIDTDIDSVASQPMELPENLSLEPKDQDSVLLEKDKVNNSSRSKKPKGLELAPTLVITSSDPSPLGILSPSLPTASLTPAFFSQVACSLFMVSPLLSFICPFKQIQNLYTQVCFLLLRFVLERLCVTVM
# In short: as §1
# ELF3 = biological target: T5, ELF3 (Homo sapiens, UniProt P78545 1-371); conditions: protein: recombinant; tags: N-terminal GST; dsDNA, one strand shown
# T5 sequence: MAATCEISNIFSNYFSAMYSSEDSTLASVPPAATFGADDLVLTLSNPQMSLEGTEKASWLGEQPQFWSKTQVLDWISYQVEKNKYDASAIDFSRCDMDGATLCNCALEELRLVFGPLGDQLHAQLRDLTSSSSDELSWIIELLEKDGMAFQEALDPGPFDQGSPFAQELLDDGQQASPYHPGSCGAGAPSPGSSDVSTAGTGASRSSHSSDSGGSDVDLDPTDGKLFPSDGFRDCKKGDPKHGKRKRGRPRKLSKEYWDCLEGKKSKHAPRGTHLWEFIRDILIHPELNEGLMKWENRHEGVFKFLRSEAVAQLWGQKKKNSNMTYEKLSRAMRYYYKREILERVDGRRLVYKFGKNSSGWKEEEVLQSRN
# In short: as §1
# CRX = CRX (Homo sapiens, UniProt O43186 1-299); conditions: protein: recombinant; tags: N-terminal GST; dsDNA, one strand shown
# In short: as §1
# ETV1 = ETV1 (Homo sapiens, UniProt P50549 1-477); conditions: protein: recombinant; tags: N-terminal GST; dsDNA, one strand shown
# In short: as §1
# ERF = biological target: T6, ERF (Homo sapiens, UniProt P50548 1-548); conditions: protein: recombinant; tags: N-terminal GST; dsDNA, one strand shown
# T6 sequence: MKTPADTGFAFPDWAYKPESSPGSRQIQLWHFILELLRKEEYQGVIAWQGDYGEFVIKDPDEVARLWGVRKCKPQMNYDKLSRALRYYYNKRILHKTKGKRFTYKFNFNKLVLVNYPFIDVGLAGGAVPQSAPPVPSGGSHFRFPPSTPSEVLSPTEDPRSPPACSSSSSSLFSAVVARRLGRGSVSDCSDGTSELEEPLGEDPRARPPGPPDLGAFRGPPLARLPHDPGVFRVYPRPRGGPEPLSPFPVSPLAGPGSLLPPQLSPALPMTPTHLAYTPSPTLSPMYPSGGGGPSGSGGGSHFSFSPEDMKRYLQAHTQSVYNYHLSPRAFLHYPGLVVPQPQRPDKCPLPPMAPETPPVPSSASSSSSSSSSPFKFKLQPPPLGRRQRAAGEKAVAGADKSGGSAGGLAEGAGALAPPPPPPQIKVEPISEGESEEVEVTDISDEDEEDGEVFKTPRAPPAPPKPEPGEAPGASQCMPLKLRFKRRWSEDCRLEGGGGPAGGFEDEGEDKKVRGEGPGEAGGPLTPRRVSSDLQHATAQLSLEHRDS
# In short: as §1
# ETS2 = biological target: T7, ETS2 (Homo sapiens, UniProt P15036 1-469); conditions: protein: recombinant; tags: N-terminal GST; dsDNA, one strand shown
# T7 sequence: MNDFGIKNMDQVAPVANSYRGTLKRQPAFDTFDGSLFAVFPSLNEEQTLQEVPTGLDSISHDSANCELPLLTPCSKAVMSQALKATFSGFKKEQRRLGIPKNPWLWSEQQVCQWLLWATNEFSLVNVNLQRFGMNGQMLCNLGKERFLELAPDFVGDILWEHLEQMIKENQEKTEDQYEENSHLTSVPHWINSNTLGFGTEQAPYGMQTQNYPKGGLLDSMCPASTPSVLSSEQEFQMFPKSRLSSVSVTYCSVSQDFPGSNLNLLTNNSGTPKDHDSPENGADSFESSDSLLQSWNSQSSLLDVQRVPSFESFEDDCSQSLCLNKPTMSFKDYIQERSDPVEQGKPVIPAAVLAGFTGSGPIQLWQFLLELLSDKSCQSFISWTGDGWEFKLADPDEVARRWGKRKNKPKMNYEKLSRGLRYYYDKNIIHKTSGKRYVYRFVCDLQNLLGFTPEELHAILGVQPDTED
# In short: as §1
# ETV7 = biological target: T8, ETV7 (Homo sapiens, UniProt Q9Y603 1-341); conditions: protein: recombinant; tags: N-terminal GST; dsDNA, one strand shown
# T8 sequence: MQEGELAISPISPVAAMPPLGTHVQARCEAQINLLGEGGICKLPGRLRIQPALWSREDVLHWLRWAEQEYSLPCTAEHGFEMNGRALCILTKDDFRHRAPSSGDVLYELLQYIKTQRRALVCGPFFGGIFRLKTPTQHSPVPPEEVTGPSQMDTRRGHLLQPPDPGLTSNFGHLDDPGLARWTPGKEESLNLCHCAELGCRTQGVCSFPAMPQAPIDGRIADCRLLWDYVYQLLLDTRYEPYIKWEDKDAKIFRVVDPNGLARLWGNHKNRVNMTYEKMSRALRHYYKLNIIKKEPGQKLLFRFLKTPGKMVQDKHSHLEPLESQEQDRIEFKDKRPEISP
# In short: as §1
# ELF5 = biological target: T9, ELF5 (Homo sapiens, UniProt Q9UKW6-2 1-255); conditions: protein: recombinant; tags: N-terminal GST; dsDNA, one strand shown
# T9 sequence: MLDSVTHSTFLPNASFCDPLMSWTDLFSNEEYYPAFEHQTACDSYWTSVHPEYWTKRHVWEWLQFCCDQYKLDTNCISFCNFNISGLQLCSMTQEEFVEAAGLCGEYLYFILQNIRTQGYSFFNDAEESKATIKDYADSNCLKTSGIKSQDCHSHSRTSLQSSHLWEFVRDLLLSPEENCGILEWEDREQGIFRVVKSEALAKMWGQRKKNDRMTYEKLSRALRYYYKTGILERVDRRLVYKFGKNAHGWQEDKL
# In short: as §1
# Chain of HSF1 (Q00613 whole entry): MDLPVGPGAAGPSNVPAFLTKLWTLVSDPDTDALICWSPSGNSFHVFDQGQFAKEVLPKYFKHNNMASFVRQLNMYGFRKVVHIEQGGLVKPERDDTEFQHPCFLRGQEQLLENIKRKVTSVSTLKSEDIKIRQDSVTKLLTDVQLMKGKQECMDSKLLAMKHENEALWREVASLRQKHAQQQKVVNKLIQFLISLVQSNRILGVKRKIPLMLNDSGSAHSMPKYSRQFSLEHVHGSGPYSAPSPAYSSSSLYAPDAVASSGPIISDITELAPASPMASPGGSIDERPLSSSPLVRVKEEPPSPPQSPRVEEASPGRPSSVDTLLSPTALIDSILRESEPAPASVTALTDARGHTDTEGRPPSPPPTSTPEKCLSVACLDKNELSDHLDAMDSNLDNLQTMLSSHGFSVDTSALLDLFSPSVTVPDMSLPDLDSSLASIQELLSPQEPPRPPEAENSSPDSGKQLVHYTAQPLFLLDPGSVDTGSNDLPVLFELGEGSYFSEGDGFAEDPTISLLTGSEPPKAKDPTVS
# Chain of ETV1 (P50549 whole entry): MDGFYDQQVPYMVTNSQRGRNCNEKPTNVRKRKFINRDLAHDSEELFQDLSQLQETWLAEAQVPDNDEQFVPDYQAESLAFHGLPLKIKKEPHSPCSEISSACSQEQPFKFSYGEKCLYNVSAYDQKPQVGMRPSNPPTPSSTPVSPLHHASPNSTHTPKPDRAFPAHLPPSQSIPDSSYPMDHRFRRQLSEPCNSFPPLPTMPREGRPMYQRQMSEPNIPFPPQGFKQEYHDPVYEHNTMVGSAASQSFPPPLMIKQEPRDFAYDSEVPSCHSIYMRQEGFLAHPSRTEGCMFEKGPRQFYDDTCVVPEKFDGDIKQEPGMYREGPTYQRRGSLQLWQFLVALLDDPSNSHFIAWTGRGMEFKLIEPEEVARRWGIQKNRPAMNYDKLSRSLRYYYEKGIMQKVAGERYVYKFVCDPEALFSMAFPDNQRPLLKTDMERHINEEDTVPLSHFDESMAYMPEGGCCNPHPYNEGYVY
# Chain of CRX (O43186 whole entry): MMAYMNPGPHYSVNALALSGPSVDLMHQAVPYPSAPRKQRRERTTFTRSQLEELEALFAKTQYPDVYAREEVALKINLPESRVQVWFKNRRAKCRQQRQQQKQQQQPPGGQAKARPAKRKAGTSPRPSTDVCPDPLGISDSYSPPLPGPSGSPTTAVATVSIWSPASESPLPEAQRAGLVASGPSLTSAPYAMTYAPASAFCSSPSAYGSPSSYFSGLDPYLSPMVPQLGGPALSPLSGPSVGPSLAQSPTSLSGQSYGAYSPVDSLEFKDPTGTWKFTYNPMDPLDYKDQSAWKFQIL
sequence,measurement,setting,value
AGGCTT,binding signal,GABPA,"1.02 fold enrichment (6-mer frequency, TF over GST control)"
same,binding signal,ERG,"1.04 fold enrichment (6-mer frequency, TF over GST control)"
same,binding signal,ELK3,"1.05 fold enrichment (6-mer frequency, TF over GST control)"
same,binding signal,HSF1,"1.24 fold enrichment (6-mer frequency, TF over GST control)"
same,binding signal,ELK4,"1.02 fold enrichment (6-mer frequency, TF over GST control)"
same,binding signal,ELF3,"1.11 fold enrichment (6-mer frequency, TF over GST control)"
same,binding signal,CRX,"1.74 fold enrichment (6-mer frequency, TF over GST control)"
same,binding signal,ETV1,"1 fold enrichment (6-mer frequency, TF over GST control)"
same,binding signal,ERF,"1.02 fold enrichment (6-mer frequency, TF over GST control)"
same,binding signal,ETS2,"1.04 fold enrichment (6-mer frequency, TF over GST control)"
same,binding signal,ETV7,"1.08 fold enrichment (6-mer frequency, TF over GST control)"
same,binding signal,ELF5,"1.02 fold enrichment (6-mer frequency, TF over GST control)"
